The record followed here is publication PMC7862700, “An all-to-all approach to the identification of sequence-specific readers for epigenetic DNA modifications on cytosine”.

What all share (test): DAPPL (digital affinity profiling via proximity ligation, sequencing); 10 mM Tris-HCl pH 7.5, 50 mM NaCl, 1 mM DTT, 4% glycerol, room temperature, 30 min; GST-TFs on glutathione beads, 16-mer random dsDNA library, 0.1% formaldehyde crosslink after washing; high values mean tight binding
Holding throughout (conditions): protein: recombinant; tags: N-terminal GST; dsDNA, one strand shown

Assay [1] deals with T1, ERF (Homo sapiens, UniProt P50548 1-548).
T1 sequence: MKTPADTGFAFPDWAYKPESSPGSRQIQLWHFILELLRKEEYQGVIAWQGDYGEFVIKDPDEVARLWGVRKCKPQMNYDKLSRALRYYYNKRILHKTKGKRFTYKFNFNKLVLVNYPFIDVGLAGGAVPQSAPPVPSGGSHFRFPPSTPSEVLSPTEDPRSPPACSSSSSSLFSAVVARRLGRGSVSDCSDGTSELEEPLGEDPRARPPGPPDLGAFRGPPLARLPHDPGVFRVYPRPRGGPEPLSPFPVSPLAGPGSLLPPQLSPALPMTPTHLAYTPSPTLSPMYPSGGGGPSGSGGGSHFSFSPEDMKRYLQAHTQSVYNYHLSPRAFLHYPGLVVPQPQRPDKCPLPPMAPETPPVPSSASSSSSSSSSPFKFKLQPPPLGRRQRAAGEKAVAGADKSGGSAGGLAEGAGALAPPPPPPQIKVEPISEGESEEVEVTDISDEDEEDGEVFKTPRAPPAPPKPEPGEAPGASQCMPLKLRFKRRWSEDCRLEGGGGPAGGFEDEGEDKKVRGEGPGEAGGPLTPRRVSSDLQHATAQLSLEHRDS
In short, it runs like this: (§1)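 Sequencing on an Illumina NextSeq500 followed washing, crosslinking with 0.1% formaldehyde, proximity ligation (BsaI/T4 ligase, 1 h, 37 °C) and PCR amplification of pools that had been incubated for 30 min at room temperature with 200 nmole of a random double-stranded 16-mer DNA library in Tris/NaCl/DTT/glycerol buffer. Each pool held DNA-barcoded human transcription factors, expressed in yeast as GST fusions and captured on glutathione beads, plus a tag-only sample. Binding signal is a hexamer's read frequency for a factor divided by its frequency in the tag-only sample.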

Assay [2] addresses T2, ETV3L (Homo sapiens, UniProt Q6ZN32 1-361).
T2 sequence: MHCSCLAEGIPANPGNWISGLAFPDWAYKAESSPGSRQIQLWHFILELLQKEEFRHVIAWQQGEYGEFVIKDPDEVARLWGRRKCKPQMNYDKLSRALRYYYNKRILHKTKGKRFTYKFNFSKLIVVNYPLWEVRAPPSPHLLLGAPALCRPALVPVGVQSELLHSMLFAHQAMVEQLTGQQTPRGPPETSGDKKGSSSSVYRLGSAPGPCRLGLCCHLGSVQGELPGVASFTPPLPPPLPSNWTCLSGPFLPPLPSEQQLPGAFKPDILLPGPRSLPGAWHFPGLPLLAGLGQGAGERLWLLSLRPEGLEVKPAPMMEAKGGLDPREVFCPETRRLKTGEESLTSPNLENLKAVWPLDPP
The method in brief: as §1

The target of assay [3] is T3, ETS2 (Homo sapiens, UniProt P15036 1-469).
T3 sequence: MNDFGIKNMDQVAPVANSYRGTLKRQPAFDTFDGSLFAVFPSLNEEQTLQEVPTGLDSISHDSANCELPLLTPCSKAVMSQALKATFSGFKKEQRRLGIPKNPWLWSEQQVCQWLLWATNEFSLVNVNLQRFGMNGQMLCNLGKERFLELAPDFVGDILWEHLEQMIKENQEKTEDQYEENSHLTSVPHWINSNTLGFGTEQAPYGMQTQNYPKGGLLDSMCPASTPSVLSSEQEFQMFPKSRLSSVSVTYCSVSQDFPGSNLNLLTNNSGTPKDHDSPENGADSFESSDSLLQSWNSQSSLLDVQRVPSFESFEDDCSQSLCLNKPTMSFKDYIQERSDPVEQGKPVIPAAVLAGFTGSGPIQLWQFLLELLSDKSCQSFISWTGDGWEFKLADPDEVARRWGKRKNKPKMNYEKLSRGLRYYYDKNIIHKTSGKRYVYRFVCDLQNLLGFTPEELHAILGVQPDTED
In short, it runs like this:
as §1

In assay [4] the target is T4, SPDEF (Homo sapiens, UniProt O95238 1-335).
T4 sequence: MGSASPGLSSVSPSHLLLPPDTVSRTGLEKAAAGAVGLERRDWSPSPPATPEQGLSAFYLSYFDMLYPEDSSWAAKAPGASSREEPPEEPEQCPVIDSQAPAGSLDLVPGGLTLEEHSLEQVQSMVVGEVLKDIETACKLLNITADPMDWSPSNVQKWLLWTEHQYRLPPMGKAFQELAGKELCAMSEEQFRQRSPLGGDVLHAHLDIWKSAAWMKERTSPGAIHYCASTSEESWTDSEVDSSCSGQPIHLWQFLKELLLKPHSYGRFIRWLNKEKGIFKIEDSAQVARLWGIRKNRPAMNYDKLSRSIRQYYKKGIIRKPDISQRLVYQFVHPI
In short, it runs like this: as §1

The target in assay [5] is T5, ETV7 (Homo sapiens, UniProt Q9Y603 1-341).
T5 sequence: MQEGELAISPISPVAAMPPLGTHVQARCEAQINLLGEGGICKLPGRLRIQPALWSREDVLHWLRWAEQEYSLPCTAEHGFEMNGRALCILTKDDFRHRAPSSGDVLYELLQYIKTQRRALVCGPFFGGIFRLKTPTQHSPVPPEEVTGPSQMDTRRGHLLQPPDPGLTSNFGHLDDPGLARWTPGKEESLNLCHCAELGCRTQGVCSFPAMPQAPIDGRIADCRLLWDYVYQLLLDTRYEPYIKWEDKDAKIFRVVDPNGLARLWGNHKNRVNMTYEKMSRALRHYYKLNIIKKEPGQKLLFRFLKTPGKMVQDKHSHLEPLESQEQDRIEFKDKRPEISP
The method in brief: as §1

The target of assay [6] is T6, ELF5 (Homo sapiens, UniProt Q9UKW6-2 1-255).
T6 sequence: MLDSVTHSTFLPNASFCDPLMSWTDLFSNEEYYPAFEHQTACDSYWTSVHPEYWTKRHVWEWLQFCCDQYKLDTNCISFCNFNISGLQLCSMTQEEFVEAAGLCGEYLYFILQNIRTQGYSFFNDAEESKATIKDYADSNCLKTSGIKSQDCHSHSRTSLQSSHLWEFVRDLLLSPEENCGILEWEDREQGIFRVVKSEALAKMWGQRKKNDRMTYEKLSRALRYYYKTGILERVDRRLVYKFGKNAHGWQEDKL
In short, it runs like this:
as §1

Assay [7] addresses T7, ETV3 (Homo sapiens, UniProt P41162-2 1-143).
T7 sequence: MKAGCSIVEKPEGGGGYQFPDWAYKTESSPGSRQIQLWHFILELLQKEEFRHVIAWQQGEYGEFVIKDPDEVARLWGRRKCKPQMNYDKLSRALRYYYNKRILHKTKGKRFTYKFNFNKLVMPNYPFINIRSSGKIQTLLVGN
In short, it runs like this: as §1

The target in assay [8] is ETV6 (Homo sapiens, UniProt P41212 1-452). The method in brief: as §1
Chain of ETV6 (P41212 whole entry): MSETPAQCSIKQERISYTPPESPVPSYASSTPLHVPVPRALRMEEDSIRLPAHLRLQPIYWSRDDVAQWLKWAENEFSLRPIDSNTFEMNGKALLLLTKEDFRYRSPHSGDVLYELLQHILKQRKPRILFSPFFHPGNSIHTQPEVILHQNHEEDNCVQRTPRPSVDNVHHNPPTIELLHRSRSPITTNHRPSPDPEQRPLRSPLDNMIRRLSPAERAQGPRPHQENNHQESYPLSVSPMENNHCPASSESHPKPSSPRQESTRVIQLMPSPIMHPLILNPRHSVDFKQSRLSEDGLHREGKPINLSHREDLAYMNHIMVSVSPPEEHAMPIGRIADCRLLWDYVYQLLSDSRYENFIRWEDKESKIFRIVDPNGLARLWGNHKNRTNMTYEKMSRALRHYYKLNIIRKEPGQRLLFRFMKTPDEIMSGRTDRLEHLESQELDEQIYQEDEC

Take AACGGC: the binding signal in assay [1] was 1.2 fold enrichment (6-mer frequency, TF over GST control); in assay [2], 1.23 fold enrichment (6-mer frequency, TF over GST control); in assay [3], 1.22 fold enrichment (6-mer frequency, TF over GST control); in assay [4] it was 1.16 fold enrichment (6-mer frequency, TF over GST control); in assay [5] it was 1.11 fold enrichment (6-mer frequency, TF over GST control); in assay [6], 1.16 fold enrichment (6-mer frequency, TF over GST control). The binding signal in assay [7] was 1.29 fold enrichment (6-mer frequency, TF over GST control); in assay [8], 1.26 fold enrichment (6-mer frequency, TF over GST control).
Regarding ACCGGA, the binding signal in assay [1] was 2.82 fold enrichment (6-mer frequency, TF over GST control); in assay [2], 2.97 fold enrichment (6-mer frequency, TF over GST control); in assay [3], 3.14 fold enrichment (6-mer frequency, TF over GST control); in assay [4] it was 4.52 fold enrichment (6-mer frequency, TF over GST control); in assay [5], 2.74 fold enrichment (6-mer frequency, TF over GST control); in assay [6], 3.2 fold enrichment (6-mer frequency, TF over GST control). Further, the binding signal is 3.45 fold enrichment (6-mer frequency, TF over GST control) in assay [7] and 3.16 fold enrichment (6-mer frequency, TF over GST control) in assay [8].
In the case of ATGCCC, the binding signal is 1.31 fold enrichment (6-mer frequency, TF over GST control) in assay [1]; 1.26 fold enrichment (6-mer frequency, TF over GST control) in assay [2]; 1.29 fold enrichment (6-mer frequency, TF over GST control) in assay [3]; 1.36 fold enrichment (6-mer frequency, TF over GST control) in assay [4]; 1.45 fold enrichment (6-mer frequency, TF over GST control) in assay [5]; 1.27 fold enrichment (6-mer frequency, TF over GST control) in assay [6]. Besides, the binding signal in assay [7] was 1.32 fold enrichment (6-mer frequency, TF over GST control); in assay [8], 1.35 fold enrichment (6-mer frequency, TF over GST control).
For the sequence AAACTG, the binding signal in assay [1] was 1.03 fold enrichment (6-mer frequency, TF over GST control); in assay [2], 1.08 fold enrichment (6-mer frequency, TF over GST control); in assay [3], 1.08 fold enrichment (6-mer frequency, TF over GST control); in assay [4], 1.02 fold enrichment (6-mer frequency, TF over GST control); in assay [5], 1.13 fold enrichment (6-mer frequency, TF over GST control); in assay [6], 1.1 fold enrichment (6-mer frequency, TF over GST control). Further, the binding signal in assay [7] is 1.07 fold enrichment (6-mer frequency, TF over GST control); in assay [8], 1.12 fold enrichment (6-mer frequency, TF over GST control).
Regarding CTCATC, the binding signal in assay [1] was 1.44 fold enrichment (6-mer frequency, TF over GST control); in assay [2], 1.5 fold enrichment (6-mer frequency, TF over GST control); in assay [3], 1.32 fold enrichment (6-mer frequency, TF over GST control); in assay [4], 1.39 fold enrichment (6-mer frequency, TF over GST control); in assay [5], 1.23 fold enrichment (6-mer frequency, TF over GST control); in assay [6] it was 1.44 fold enrichment (6-mer frequency, TF over GST control). Moreover, the binding signal is 1.48 fold enrichment (6-mer frequency, TF over GST control) in assay [7] and 1.37 fold enrichment (6-mer frequency, TF over GST control) in assay [8].
Turning to GTTACA, the binding signal in assay [1] was 1.24 fold enrichment (6-mer frequency, TF over GST control); in assay [2], 1.06 fold enrichment (6-mer frequency, TF over GST control); in assay [3], 1.2 fold enrichment (6-mer frequency, TF over GST control); in assay [4], 1.21 fold enrichment (6-mer frequency, TF over GST control); in assay [5], 1.12 fold enrichment (6-mer frequency, TF over GST control); in assay [6] it was 1.14 fold enrichment (6-mer frequency, TF over GST control). The binding signal in assay [7] was 1.09 fold enrichment (6-mer frequency, TF over GST control); in assay [8] it was 1.07 fold enrichment (6-mer frequency, TF over GST control).
For TGCACC, the binding signal in assay [1] is 1.21 fold enrichment (6-mer frequency, TF over GST control); in assay [2], 1.21 fold enrichment (6-mer frequency, TF over GST control); in assay [3], 1.08 fold enrichment (6-mer frequency, TF over GST control); in assay [4], 1.2 fold enrichment (6-mer frequency, TF over GST control); in assay [5], 1.02 fold enrichment (6-mer frequency, TF over GST control); in assay [6], 1.16 fold enrichment (6-mer frequency, TF over GST control). Further, the binding signal in assay [7] is 1.24 fold enrichment (6-mer frequency, TF over GST control); in assay [8] it was 1.19 fold enrichment (6-mer frequency, TF over GST control).
As for CGGATA, the binding signal in assay [1] is 1.17 fold enrichment (6-mer frequency, TF over GST control); in assay [2], 1.13 fold enrichment (6-mer frequency, TF over GST control); in assay [3], 1.3 fold enrichment (6-mer frequency, TF over GST control); in assay [4], 1.93 fold enrichment (6-mer frequency, TF over GST control); in assay [5], 1.09 fold enrichment (6-mer frequency, TF over GST control); in assay [6], 1.37 fold enrichment (6-mer frequency, TF over GST control). In addition, the binding signal in assay [7] is 1.33 fold enrichment (6-mer frequency, TF over GST control); in assay [8], 1.21 fold enrichment (6-mer frequency, TF over GST control).
